In PubChem BioAssay (Tox21):
Results filed as inconclusive are left out. Active and inactive are the calls of the source. Unless noted, the call rests on the fitted dose curve; in most records, active means well fitted curve in the direction sought with a large enough effect in the repeat runs; inconclusive means weak or mixed curves; inactive means no such curve, though single readings can be large; an effect the other way counts as inactive or inconclusive.

Legend:
[1] = qHTS assay to identify small molecule antagonists of the estrogen related receptor (ERR) signaling pathway from Tox21 library - cell viability counter screen (AID 1224834); further: nearly all actives have a fitted effect of over 30% in size
Procedure, shortened: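 After 17.5 h of compound exposure at 37 C, ERR cells are incubated with CellTiter-Fluor for 30 min and fluorescence intensity serves as the viability measure.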

[2] = biological target: Luciferin 4-monooxygenase (Photinus pyralis) (UniProt P08659); assay: qHTS assay to identify small molecule inhibitors of firefly luciferase (AID 1224835); further: nearly all actives have a fitted effect of over 25% in size; further: potency means the concentration at half of the fitted maximal effect
Procedure, shortened: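 Biochemical qHTS: compounds run as interplate titrations against purified firefly enzyme, with D-luciferin and ATP each at its KM concentration. Light output recorded by CCD imaging.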

[3] = qHTS assay to identify small molecule agonists of the constitutive androstane receptor (CAR) signaling pathway - cell viability counter screen (AID 1224836); further: series mostly up to about 92 µM; nearly all actives have a fitted effect of over 45% in size
Procedure, shortened: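 Cells were seeded and incubated 4 hrs. Compounds were added across 15 concentrations together with PK11195 at 0.75 uM final. Plates were incubated 23 hrs at 37 C. CellTiter-Fluor was added and fluorescence measured.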

[4] = qHTS assay to identify small molecule antagonists of the constitutive androstane receptor (CAR) signaling pathway - cell viability counter screen (AID 1224837); further: series mostly up to about 92 µM; nearly all actives have a fitted effect of over 45% in size
Procedure, shortened: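 Counter screen run in HepG2-CYP2B6-hCAR cells: 4 hr settle, compound titration (15 concentrations) with 50 nM CITCO, 23 hr at 37 C/5% CO2, CellTiter-Fluor fluorescence.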

[5] = biological target: Nuclear receptor subfamily 1 group I member 3 (Homo sapiens) (UniProt Q14994); assay: qHTS assay to identify small molecule antagonists of the constitutive androstane receptor (CAR) signaling pathway (AID 1224838);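 further: HepG2 cells stably expressing hCAR with CYP2B6 luciferase reporter stimulated by CITCO; nearly all actives have a fitted effect of over 40% in size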
Procedure, shortened: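 Cell line: HepG2 double-stable for hCAR and CYP2B6-2.2kb reporter. Agonist: CITCO, 50 nM final. Compounds: 15 concentrations, 24 h, 37 C. Detection: ONE-Glo luminescence.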

[6] = biological target: Nuclear receptor subfamily 1 group I member 3 (Homo sapiens) (UniProt Q14994); assay: qHTS assay to identify small molecule agonists of the constitutive androstane receptor (CAR) signaling pathway (AID 1224839); further: nearly all actives have a fitted effect of over 15% in size; further: potency means the concentration at half of the fitted maximal effect
Procedure, shortened: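 Cells were plated and incubated 4 hrs, then dosed with compounds at 15 concentrations. PK11195 was added to 0.75 uM final. After 24 hrs at 37 C, luciferase luminescence was measured.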

[7] = qHTS assay to identify small molecule antagonists of the estrogen related receptor signaling pathway with the pleiotropic PPARgamma coactivator (PGC) from Tox21 10K library - cell viability counter screen (AID 1224840; active means well fitted cell-killing curve with a large enough effect in the repeat runs, not every such curve was filed as active; further: nearly all actives have a fitted effect of over 40% in size)
Procedure, shortened: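 Following seeding of 2,000 PGC/ERR cells/well and 6 hours' incubation, test compounds were delivered in DMSO. The plates then sat 17.5 hours at 37 C before a fluorogenic live-cell protease reagent (CellTiter-Fluor) was read after 30 min.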

[8] = qHTS assay to identify small molecule agonists of the estrogen related receptor signaling pathway with the pleiotropic PPARgamma coactivator (PGC) from Tox21 10K library (AID 1224842); further: nearly all actives have a fitted effect of over 15% in size
Procedure, shortened: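 PGC/ERR reporter cell line, 2,000 cells per well, incubated 6 h at 37 C before 23 nL compound in DMSO was added. After 18 h at 37 C, One-Glo luminescence read following 30 min at room temperature.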

[9] = qHTS assay to identify small molecule antagonists of the estrogen related receptor signaling pathway with the pleiotropic PPARgamma coactivator (PGC) from Tox21 10K library (AID 1224841; call rule not given here; further: series mostly up to about 92 µM; actives are mostly falling curves and most rising ones were filed inactive; nearly all actives have a fitted effect of over 50% in size)
Procedure, shortened: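 qHTS antagonist format: PGC/ERR cells, 2k/well, compound in DMSO by pin transfer after 6 h attachment, 18 h treatment at 37 C, One-Glo luminescence read at 30 min.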

Measured: Potency

Sequence of Nuclear receptor subfamily 1 group I member 3 (Homo sapiens) (Q14994 whole entry, looked up): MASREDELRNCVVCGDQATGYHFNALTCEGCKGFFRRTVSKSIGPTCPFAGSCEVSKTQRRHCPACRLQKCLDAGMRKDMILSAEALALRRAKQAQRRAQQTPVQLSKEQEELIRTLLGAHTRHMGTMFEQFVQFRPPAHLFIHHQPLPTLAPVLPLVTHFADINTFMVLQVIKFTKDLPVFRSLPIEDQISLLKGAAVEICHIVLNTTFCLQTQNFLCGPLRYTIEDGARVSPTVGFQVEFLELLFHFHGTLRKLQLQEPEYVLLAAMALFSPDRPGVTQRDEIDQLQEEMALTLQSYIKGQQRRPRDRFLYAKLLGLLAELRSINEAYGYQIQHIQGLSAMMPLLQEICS
Sequence of Luciferin 4-monooxygenase (Photinus pyralis) (P08659 whole entry, looked up): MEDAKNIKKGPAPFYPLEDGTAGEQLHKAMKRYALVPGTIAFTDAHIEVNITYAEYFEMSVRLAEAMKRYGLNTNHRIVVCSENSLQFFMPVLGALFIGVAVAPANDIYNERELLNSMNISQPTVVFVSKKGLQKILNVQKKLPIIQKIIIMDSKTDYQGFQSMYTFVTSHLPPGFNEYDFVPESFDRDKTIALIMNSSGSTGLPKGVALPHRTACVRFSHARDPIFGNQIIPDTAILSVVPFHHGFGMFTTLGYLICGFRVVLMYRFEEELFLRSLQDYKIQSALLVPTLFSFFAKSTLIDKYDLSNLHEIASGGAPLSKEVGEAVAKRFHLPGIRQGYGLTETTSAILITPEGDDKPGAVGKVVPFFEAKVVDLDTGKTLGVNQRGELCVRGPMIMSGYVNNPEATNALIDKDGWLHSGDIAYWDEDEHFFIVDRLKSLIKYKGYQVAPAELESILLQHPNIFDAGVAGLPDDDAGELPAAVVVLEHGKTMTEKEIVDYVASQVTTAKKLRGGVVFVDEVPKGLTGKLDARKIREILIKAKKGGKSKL

COc1ccc(N=[N+]([O-])c2ccc(OC)cc2)cc1
active: [2] 0.222 µM | [6] 0.762 µM
not listed: [8] | [9]
inactive: all other assays above

Cc1ccccc1Br
not listed: [9]
inactive: all other assays above

CCCCN(CCO)CCO
inactive: all assays above

COc1cccc(OC)c1
not listed: [8] | [9]
inactive: all other assays above

COc1ccc2cc(C=O)ccc2c1
active: [2] 34.7 µM
not listed: [6] | [9]
inactive: all other assays above

CCCCCCOC(=O)CC(CC(=O)OCCCCCC)(OC(=O)CCC)C(=O)OCCCCCC
not listed: [9]
inactive: all other assays above

CCCCCCCCCCCCCCCCCCOCC(O)CO (centres undefined)
not listed: [6] | [8] | [9]
inactive: all other assays above

C/C=C1\C(=O)C[C@H]2[C@@H]3CCC4=CC(=O)CC[C@]4(C)[C@H]3CC[C@]12C
not listed: [6] | [8] | [9]
inactive: all other assays above

C=CC(=O)N1CCOCC1
not listed: [6]
inactive: all other assays above

O=[N+]([O-])c1ccc(CCO)cc1
not listed: [6] | [8] | [9]
inactive: all other assays above

CCN1CCCC(OC(=O)C(c2ccccc2)c2ccccc2)C1 (centres undefined)
not listed: [6] | [8] | [9]
inactive: all other assays above

C1C2OC2C2C1C1CC2C2OC12 (centres undefined)
not listed: [6] | [8] | [9]
inactive: all other assays above

CCCc1ccccc1O
not listed: [6] | [8] | [9]
inactive: all other assays above

CC(C)(O)c1ccccc1
not listed: [6]
inactive: all other assays above

CC(=O)NC(Cc1ccccc1)C(=O)O (centres undefined)
not listed: [6] | [8] | [9]
inactive: all other assays above
